Results: paper PMC5540273 (PLoS ONE, 2017)

Experiments:
Conditions in all cases: concentration: 1 μM, replicates: in singlicate; n = 1
SgK110 = system: SgK110
TAK1 = system: T1, TAK1
T1 construct: gene MAP3K7

TAOK1 = system: TAOK1
TAOK2 = system: TAOK2
TAOK3 = system: TAOK3
TBK1 = system: TBK1
TEC = system: TEC
TESK1 = system: TESK1
TGFBR1 = system: TGFBR1
TGFBR2 = system: TGFBR2
TIE1 = system: TIE1
TIE2 = system: T2, TIE2
T2 construct: gene TEK

TLK1 = system: TLK1
TLK2 = system: TLK2
TNIK = system: TNIK
TNK1 = system: TNK1
TNK2 = system: TNK2
TNNI3K = system: TNNI3K
TRKA = system: T3, TRKA
T3 construct: gene NTRK1

TRKB = system: TRKB
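Also: KINOMEscan kinase panel screen.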

Row | Structure (SMILES) | %Inh (SgK110) | %Inh (TAK1) | %Inh (TAOK1) | %Inh (TAOK2) | %Inh (TAOK3) | %Inh (TBK1) | %Inh (TEC) | %Inh (TESK1) | %Inh (TGFBR1) | %Inh (TGFBR2) | %Inh (TIE1) | %Inh (TIE2) | %Inh (TLK1) | %Inh (TLK2) | %Inh (TNIK) | %Inh (TNK1) | %Inh (TNK2) | %Inh (TNNI3K) | %Inh (TRKA) | %Inh (TRKB)
1 | CS(=O)(=O)CCNCc1ccc(-c2ccc3ncnc(Nc4ccc(OCc5ccccc5)c(Cl)c4)c3c2)o1.Cl [GW574783] | 0% | 0% | 0% | 0% | 0% | 2% | 7% | 4% | 11% | 9% | 34% | 2% | 0% | 0% | 0% | 0% | 9% | 0% | 17% | 0%
2 | NC(=O)c1sc(-n2cnc3ccccc32)cc1OCc1ccccc1F [GSK1024306] | 0% | 0% | 0% | 0% | 0% | 0% | 22% | 24% | 5% | 0% | 2% | 0% | 0% | 0% | 56% | 0% | 9% | 18% | 51% | 0%
3 | CS(=O)(=O)CCNCc1nc(-c2ccc3ncnc(Nc4ccc(OCc5cccc(F)c5)c(Cl)c4)c3c2)cs1.Cl [GW583340] | 0% | 0% | 0% | 0% | 0% | 14% | 0% | 80% | 0% | 0% | 0% | 0% | 22% | 0% | 0% | 0% | 6% | 0% | 0% | 0%
4 | Cl.c1ccc(Cn2ncc3cc(Nc4ncnc5ccccc45)ccc32)cc1 [GW273749] | 0% | 0% | 0% | 0% | 0% | 23% | 0% | 0% | 6% | 0% | 0% | 0% | 15% | 0% | 0% | 0% | 12% | 0% | 0% | 0%
5 | COc1ccc(NC(=O)Nc2ccc(C)c(-c3ccc(C(=O)Nc4ccncc4)cc3)c2)cc1 [GSK1398475] | 0% | 0% | 0% | 0% | 0% | 6% | 3% | 19% | 3% | 0% | 0% | 0% | 19% | 0% | 0% | 0% | 17% | 17% | 0% | 0%
6 | CSc1nn2c(=O)cc(N3CCOCC3)nc2n1Cc1cccc(Cl)c1Cl [GSK2347225] | 0% | 0% | 2% | 0% | 3% | 10% | 18% | 7% | 0% | 0% | 14% | 2% | 4% | 0% | 3% | 3% | 24% | 15% | 1% | 0%
7 | Cn1ccc2ncnc(Oc3ccc(NC(=O)Nc4cccnc4)c(Cl)c3)c21 | 49% | 12% | 0% | 0% | 0% | 5% | 6% | 0% | 0% | 0% | 18% | 0% | 13% | 0% | 1% | 0% | 0% | 0% | 0% | 0%
8 | Cl.Cl.c1ccc(-c2cc3ccncc3cc2OC2CCNCC2)cc1 [GSK1122999] | 0% | 0% | 0% | 0% | 4% | 21% | 12% | 7% | 2% | 0% | 1% | 0% | 0% | 7% | 0% | 6% | 27% | 26% | 0% | 0%
9 | COC(=O)c1cccc(NC(=O)NCCNc2ccnc(Nc3ccc(F)cc3)n2)c1 [GSK1379883] | 0% | 0% | 0% | 0% | 0% | 16% | 0% | 23% | 13% | 0% | 0% | 0% | 1% | 0% | 0% | 0% | 14% | 0% | 19% | 0%
10 | Cc1cc(N2CCC(NS(=O)(=O)c3ccc(F)cc3)CC2)nc(Nc2cccc(C#N)c2)n1.O=C(O)C(F)(F)F [GSK1653537] | 6% | 0% | 0% | 0% | 0% | 1% | 0% | 9% | 0% | 11% | 3% | 0% | 5% | 0% | 0% | 0% | 11% | 0% | 0% | 0%
